# Screens deposited in PubChem BioAssay by several laboratories.
# DSG3 Ab inh: inhibitors of pemphigus antibody binding to human desmoglein-3 | P32926 | DSG3-coupled beads, scFv-anti-DSG3-GFP binding, flow cytometry; stronger effect = lower value | binding (percent of control), % at 10 µM | 0.48% of 310,000 active;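 active = binding more than 3 SD below its plate's average and above zero; inconclusive = below that plate limit but binding exactly zero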;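 note: hits lower antibody fragment binding to DSG3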
# Target sequence (P32926 whole entry, looked up, the tested form may be a part): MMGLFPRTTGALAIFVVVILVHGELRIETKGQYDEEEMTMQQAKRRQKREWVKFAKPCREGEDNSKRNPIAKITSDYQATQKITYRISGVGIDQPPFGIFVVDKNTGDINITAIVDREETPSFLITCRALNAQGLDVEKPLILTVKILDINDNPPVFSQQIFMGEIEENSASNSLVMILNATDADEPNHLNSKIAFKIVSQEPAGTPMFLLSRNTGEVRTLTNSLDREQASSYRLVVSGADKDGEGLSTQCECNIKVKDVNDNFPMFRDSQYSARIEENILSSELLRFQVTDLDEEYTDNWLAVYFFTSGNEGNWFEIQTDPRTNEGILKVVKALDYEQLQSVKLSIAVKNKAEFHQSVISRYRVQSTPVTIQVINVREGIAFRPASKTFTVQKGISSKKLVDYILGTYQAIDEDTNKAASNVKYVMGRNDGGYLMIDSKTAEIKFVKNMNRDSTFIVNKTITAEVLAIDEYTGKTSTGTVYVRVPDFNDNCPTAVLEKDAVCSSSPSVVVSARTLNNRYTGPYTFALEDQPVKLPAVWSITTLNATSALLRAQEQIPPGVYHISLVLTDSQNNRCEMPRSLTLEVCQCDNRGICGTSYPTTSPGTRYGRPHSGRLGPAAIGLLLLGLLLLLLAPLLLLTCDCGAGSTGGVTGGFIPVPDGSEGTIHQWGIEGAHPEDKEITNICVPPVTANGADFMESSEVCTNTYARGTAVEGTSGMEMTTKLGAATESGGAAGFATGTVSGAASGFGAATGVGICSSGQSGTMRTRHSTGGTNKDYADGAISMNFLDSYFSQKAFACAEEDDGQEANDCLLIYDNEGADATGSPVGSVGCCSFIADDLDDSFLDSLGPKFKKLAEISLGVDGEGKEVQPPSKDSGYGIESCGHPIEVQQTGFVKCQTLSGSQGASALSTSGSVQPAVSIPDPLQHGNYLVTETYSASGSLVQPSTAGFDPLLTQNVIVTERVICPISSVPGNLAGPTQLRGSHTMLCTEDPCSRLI
# Glyco luc inh: blocks N-linked glycosylation in D54 reporter cells; reporter increase, % at 12.5 µM; D54 ERlucT glycosylation luciferase reporter, 24 h; percent of 100 nM tunicamycin response; 0.23% of 360,000 active;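 active = mean luciferase reporter signal, scaled so untreated is 0 and the glycosylation-blocking control 100, at or above a set limit in every replicate; inconclusive = mean reaches the limit but not every replicate does; inactive = mean below the limit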;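 note: luciferase carries N-glycosylation sites so blocking glycosylation raises the light; 0% = median of neutral control wells and 100% = median of 100 nM tunicamycin wells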
# Vif inh: inhibitors of HIV Vif. HEK293T cells, Vif self-association by quenched fluorescence, imaging, 24 h. inhibition, % at 7.49 µM. 0.35% of 340,000 active. AID 602346; in the data active = inhibition above about 50%, passing the limit was not always enough; inconclusive = no clear call, values can overlap the other calls; inactive = below about 31%
# ATG4B inh: blocks human ATG4B protease cleavage of LC3 substrate; Q9Y4P1; ATG4B cleavage of LC3-PLA2, NBD-HPC fluorescence, 1 h; inhibition, % at 8.33 µM; 0.51% of 340,000 active; AID 504462; in the data active = inhibition above about 40%
# CaV13 FRET inh: Primary screen for inhibitors of IQ motif and Ca2+-dependent inactivation inhibitor domain binding in CACNA1D, Förster resonance energy transfer in living cells, …. inhibition, % at 12.3 µM. HEK cells, CFP/YFP FRET ICDI-IQ, plate reader, 10 min; percent FRET-ratio fall versus neutral wells. 0.098% of 340,000 active. AID 743397;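 active = mean replicate inhibition of at least 30% and at least 1% of replicates passing that level; inconclusive = only one of the two criteria is met; inactive = neither criterion is met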;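 note: 0% = median of the neutral control wells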
# NSD2 inh: NSD2 (human) methyltransferase inhibition; 0.54% of 310,000 active; O96028; inhibition, % at 12.5 µM; NSD2 peptide methylation, AlphaScreen, 120 min; in the data active = inhibition above about 50%
# Starred values were filed as active, the others as inactive; ? = inconclusive; nt = no result shown; ! = not active in a repeat. In the library only some 1.9% were active in any assay of this set; here they are far more common.
SMILES,DSG3 Ab inh,Glyco luc inh,Vif inh,ATG4B inh,CaV13 FRET inh,NSD2 inh
Cc1ccc(NCCC(=O)c2ccccc2)cc1Cl,89*,-2,-1,5,-4,-1
O=[N+]([O-])c1cccc(/C=C/c2nc[nH]c2[N+](=O)[O-])c1,63*,-3,-5,3,-6,0
Cc1cc2oc(=O)cc(-c3ccccc3)c2c(C)c1-c1ccc(F)c(Cl)c1,74*,-6,-4,0,-5,nt
CCOC(=O)C1CCN(Cc2cn[nH]c2-c2ccccc2)CC1,103,-1,3,2,-2,126*
O=c1c2ccccc2sn1-c1ccc(F)cc1,42*,0,1,2,-5,nt
O=C(COC(=O)c1c2c(nc3ccccc13)/C(=C/c1ccco1)CC2)NC1CCCC1,109,5,-2,0,-6,1
O/N=C/c1cc(Br)ccc1OCc1ccc(F)cc1,105,1,nt,23,nt,nt
Fc1c(F)c(-n2nnc3ccccc32)c(F)c(F)c1Cl,95,-2,60*,7,-4,-3
O=C(NCc1nc2ccccc2[nH]1)C1=C[C@H](c2ccccc2)C[C@H](OCc2ccc(CO)cc2)O1,96,-3,-6,-5,-5,nt
Clc1ccc(-n2nnnc2Sc2ncnc3sccc23)cc1,110,-2,184*,4,0,1
O=C(O)/C=C\C(=O)Nc1cccc(C(=O)Nc2cccc(O)c2)c1,98,1,-5,-9,-6,-2
O=C(N/N=C/c1ccc(OC(=O)c2ccc([N+](=O)[O-])cc2)cc1)c1cccnc1,8.2*,0,2,6,nt,0
O=C(c1ccc(Br)o1)N1CCN=C1SCc1cccc(F)c1,106,1,11,-4,-13,nt
CCN(C(=O)CSc1nnc(Nc2cccc(C)c2C)s1)C1CCS(=O)(=O)C1 (stereo not drawn),105,2,56*,30,-3,-3
Oc1ccc(Cl)cc1C=NCCc1ccccc1,98,0,5,43*,-18,-1
CCOc1ccc(-c2csc(NC(=O)c3cccc(N4C(=O)CCC4=O)c3)n2)cc1,57*,0,-7,-7,-9,-7
C=CCn1c(SCC(=O)Nc2ccc3c(c2)OCCO3)nnc1-c1ccccn1,nt,0,14,-7,-5,13
CS(=O)(=O)Nc1ccccc1C(=O)Nc1ccccc1Cl,66*,0,nt,-9,nt,1
CC1(C)CC(=O)C(C(O)c2ccccc2)C(C)(C)N1 (stereo not drawn),72*,-1,-3,4,-11,-2
CC(C)Nc1nc(-c2ccccc2)nc(-n2ccnc2)n1,nt,3,-6,-10,-3,-2
CCOc1nc(N2CCCCC2)nc(-n2cc(-c3ccccc3)nn2)n1,108,1,55*,4,nt,nt
COc1ccc(C(=O)c2sc(Nc3ccccc3)nc2N)cc1OC,95,33*,30,-4,-16,0
Clc1ccc(CSc2ccc(-c3ccccn3)nn2)cc1,13*,-6,-5,6,-7,-4
CCN(CC)CCN1C(=O)c2cccc3cc(N)cc(c23)C1=O,98,60*,25,-6,-8,nt
Cc1ccc(Nc2nnc(SCC(=O)NCCN3C(=O)CSC3=O)s2)cc1C,90,1,-2,-5,-4,-1
C=CCn1c(SCC(=O)c2ccc(Cl)s2)nc2ccccc2c1=O,97,-2,-1,-4,-3,0
COc1cc(C(=O)NCCc2cn3ccc(C)cc3n2)cc(OC)c1OC,107,2,96*,-6,-7,nt
C#CCOCCOCCOCCNc1nc(N2CCN(C(=O)CCCCCCCCCCNC(=O)[C@H](CCCCN)n3cc(CCCC(=O)O)nn3)CC2)nc(N2CCN(C(=O)CCCCCCCCCCNC(=O)[C@H](CCCN=C(N)N)n3cc(C[C@@H](C)CC)nn3)CC2)n1,130,1,12,37,nt,nt
